# Screens as filed in PubChem.
# Only some compounds are listed: those with a hit (about 3.8% of all), similar ones and a draw of the others.
# ATXN2 expr inh: Primary qHTS for Inhibitors of ATXN expression; HEK-293 ATXN2-luciferase reporter, luminescence, 24 h; Potency, µM (series often up to 57 µM), for the others: top-dose activity change, negative = inhibition, hits mostly inhibitors; 360,000 compounds, 0.72% hits; AID 1745845, 2022; note: % is set by controls: 0 for no effect and ±100 for the full control effect; nearly all actives have a fitted effect of over 55% in size
#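 qHTS (up to 57 uM final) was run with 24 h compound exposure of reporter cells at 37 °C. Each well was multiplexed: SteadyGlo luminescence measured ATXN2-luciferase expression after a fluorogenic Gly-Phe-AFC viability readout (25 uM final).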
# A549 viability: Nrf2 qHTS screen for inhibitors: counterscreen for cytotoxicity. 390,000 compounds, 0.16% hits. AID 504648, 2011. A549 ARE-Fluc cells, CellTiter-Fluor viability, 18-24 h. Potency, µM (titrated, usually from 46 µM), inactives show at the top dose activity change, negative = cytotoxicity, usual class: inhibitors; note: % is set by controls: 0 for no effect and ±100 for the full control effect
#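 A549 ARE-Fluc cells in 5% FBS OPTI-MEM, 5000 cells/well, rested 2 h then exposed to compounds in concentration-response for 18-24 h at 37 °C. Viability by CellTiter-Fluor fluorescence (Ex 405/Em 525) after 30 min; luciferase luminescence (BugLite, 15 min, RT) read afterwards.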
# HepG2 viability: qHTS for Inhibitors of TGF-b: Cytotox Counterscreen; HepG2 CAGA-GFP viability, ATP luminescence, 18 h; Potency, µM (series often up to 46.1 µM), without a hit: at the highest dose activity change, negative = cytotoxicity, most hits filed as cytotoxic; 410,000 compounds, 0.76% hits
#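 CellTiter-Glo luminescence gave cytotoxicity after 18 hours at 37 degrees C. The cells were HepG2 CAGA-GFP in 1% FBS DMEM, stimulated with 500 pg/mL TGF-beta after compound addition. %Activity was normalised to no-cell wells (complete cell-killing) and DMSO (no toxicity), and curves were fitted and classified.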
# S2 tox: Viability Counterscreen for Primary qHTS for Inhibitors of ATXN expression. S2 cells (HEK-293 line with an ATXN2-luciferase reporter) viability, CellTiter-Fluor protease fluorescence, 24 h. Potency, µM (doses to about 56.7 µM), usual class: cytotoxic. 400,000 compounds, 0.49% hits; note: nearly all actives have a fitted effect of over 40% in size
# TGFb inhibitor: qHTS for Inhibitors of TGF-b | Potency, µM (highest dose often 46.1 µM), without a hit: at the highest dose activity, negative = inhibition, hits mostly inhibitors | 410,000 compounds, 1.2% hits | HepG2 CAGA-GFP TGF-b/SMAD3 reporter, GFP fluorescence, 18 h; TGF-beta stimulated, 500 pg/mL final; note: % is set by controls: 0 for no effect and ±100 for the full control effect; nearly all actives have a fitted effect of over 65% in size
#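 Inhibition was scored as loss of TGF-beta-induced (500 pg/mL final, 18 hours, 37 degrees C) GFP in HEPG2 cells carrying a CAGA-GFP reporter, in DMEM with 1% FBS. Well GFP was summed per cell; Activity was normalised to unstimulated and stimulated DMSO wells, then concentration-response fitting.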
# Nrf2 inh: Nrf2 qHTS screen for inhibitors; 360,000 compounds, 2.1% hits; A549 ARE-Fluc reporter, luciferase luminescence, 18-24 h; Potency, µM (doses to about 46 µM), for the others: at the top dose activity change, negative = inhibition, most hits filed as inhibitors; note: % is set by controls: 0 for no effect and ±100 for the full control effect; nearly all actives have a fitted effect of over 60% in size
#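 In this cell-based qHTS, ARE-driven firefly luciferase in A549 cells reports Nrf2 activity; the luminescent signal after BugLite lysis is the measured value, with a prior CellTiter-Fluor read for cell health.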
# Numbers without * were called inactive; i = inactive; ? = inconclusive; / = no result shown; [ ] = another dose, or the depositor's remark. Calls come from the whole dose curve; as a rule, active = well fitted curve in the direction sought with a large enough effect; inconclusive = small, poorly fitted or top-dose-only effect, or another doubt; inactive = no such curve, though single readings can be large; an effect the other way counts as inactive or inconclusive. Potency is the fitted concentration of half-maximal effect.
SMILES,ATXN2 expr inh,A549 viability,HepG2 viability,S2 tox,TGFb inhibitor,Nrf2 inh
COc1cccc(Cl)c1NC(=O)N1CCN(c2ccnc3cc(Cl)ccc23)CC1,/,-25.0%,-27.4%,?,?,23.1µM*
O=C(CC1C(=O)N(c2ccc(Cl)cc2)C(=S)N1CCc1ccncc1)Nc1ccc(F)cc1 (stereo unspecified),?,-16.5%,11.2µM*,i,?,?
Cc1c(Cl)cccc1-n1ncc(C(=O)Nc2ccc(F)cc2F)c1C1CCN(C(=O)OC(C)(C)C)CC1,-36.9%,-10.8%,-8.3%,?,?,25.9µM*
CCCCCCC[n+]1ccc(/C=C/c2c(C)[nH]c3ccccc23)c2ccccc21,/,/,-113.7%,/,12.6µM*,/
Oc1ccc(Cc2ccccc2)c2cccnc12,?,8.9%,-5.4%,i,-19.7%,25.0%
Cc1ccc(S(=O)(=O)ON2C(=O)c3cccc4cccc(c34)C2=O)cc1,/,0.6%,20.5%,i,18.5%,-3.0%
CN(C(=O)CC1C(=O)NCCN1Cc1cccc(C(F)(F)F)c1)C1CCOCC1 (stereo unspecified),9.9%,4.3%,0.4%,i,-0.4%,4.5%
COc1ccc(-c2nn3c(-c4cc(-c5ccccc5)n[nH]4)nnc3s2)cc1,/,-15.8%,-14.3%,/,-7.4%,23.1µM*
COc1ccc(NC(=O)c2ccccc2SC)cc1OC,0.1%,12.3%,10.5%,i,-1.0%,/
O=C(NC(=O)c1cc([N+](=O)[O-])ccc1Cl)C1=C(N2CCCC2)COC1=O,-8.5%,5.2%,-9.7%,i,-2.5%,14.5%
CC(C)Oc1ccc(C(=O)Nc2c3c(nn2C(C)(C)C)CS(=O)(=O)C3)cc1,1.0%,-3.2%,-5.0%,i,-15.8%,6.0%
O=C(N/N=C/c1c[nH]c2ccccc12)c1cc(-c2ccc(-c3ccccc3)cc2)n[nH]1,?,18.4µM*,-75.9%,/,?,?
COc1ccc(OC)c(NC(=O)CCC(=O)Nc2nnc(C(C)C)s2)c1,-9.1%,0.2%,1.9%,i,4.0%,-4.3%
Cc1cccc(Cn2c(SCc3ccc(C(=O)NC4CCCC4)cc3)nc3ccncc32)c1,1.8%,-5.6%,-31.9%,i,?,20.6µM*
COc1cccc(-c2nc(CS(=O)(=O)CC(=O)NC3CCC(C)CC3)c(C)o2)c1 (stereo unspecified),-22.8%,-9.4%,-17.5%,i,?,?
Cc1cc(NCc2ccccn2)n2nc(C)c(-c3ccccc3)c2n1,?,-2.5%,-34.8%,?,11.2µM*,?
C=CCn1c(CSc2ccccc2[N+](=O)[O-])n[nH]c1=S,10.8%,-2.0%,-5.7%,i,-11.0%,-4.5%
CCOC(=O)[C@@H]1[C@H]2COc3ccc(Br)cc3[C@H]2N2C(=O)N(c3ccc(Br)cc3)C(=O)[C@]12C,6.5%,0.9%,-14.9%,i,-23.9%,0.0%
COc1ccc(S(=O)(=O)N2CCOC2CNC(=O)C(=O)NCCc2c[nH]c3ccccc23)cc1 (stereo unspecified),-18.4%,-8.1%,-19.5%,i,-11.7%,7.31µM*
Cc1cccc(N(Cc2ccccc2)C(=O)CCl)c1,0.752µM*,-7.3%,-85.5%,0.532µM*,?,-3.3%
COc1ccc(Cn2ccnc2SCC(=O)Nc2ccc(C)cc2C)cc1,/,5.5%,-6.4%,/,?,/
CCOc1cc(S(=O)(=O)NC2CCCC2)ccc1Cl,5.4%,-1.6%,-3.0%,i,?,/
Cc1ccc(NS(=O)(=O)c2cc3c(cc2Cl)CCC(=O)N3)cc1Cl,/,9.0%,/,/,/,-0.2%
CCCCCCN1C[C@@H](n2cc(C3CC3)nn2)[C@H](O)C[C@@H]1c1ccc(C)cc1,?,/,-118.8%,20µM*,?,/
CSc1ncccc1C(=O)Nc1cccc(S(=O)(=O)N(C)c2ccccc2)c1,-28.8%,-19.8%,-14.0%,i,-3.1%,11.6µM*
SMILES,ATXN2 expr inh,A549 viability,HepG2 viability,S2 tox,TGFb inhibitor,Nrf2 inh
CCN1CCN(CCCNC(=O)c2ccc(/C=C3/Sc4ccccc4N(Cc4ccccc4F)C3=O)cc2)CC1,?,4.3%,11.2µM*,i,?,18.0%
Nc1nc(-c2ccco2)nn1C(=O)c1ccccc1,-1.2%,-7.0%,4.4%,?,?,-14.3%
Fc1ccc(NC(=S)NCCN2CCOCC2)c(F)c1F,-1.6%,0.1%,-3.4%,i,4.7%,2.2%
Cc1ccc(C)c(CSc2nnc(C)n3c2cc2sccc23)c1,/,-1.3%,-39.1%,/,?,25.9µM*
CCOC(=O)CSC1=C(C#N)C(c2ccc(C)s2)CC(=O)N1 (stereo unspecified),-25.1%,?,-30.7%,i,?,20.6µM*
Cc1ccc([N+](=O)[O-])cc1N=Nc1c(-c2ccc([N+](=O)[O-])cc2)[nH]n(C(N)=S)c1=O,?,?,-34.2%,?,2.82µM*,?
CN1c2ccccc2C(C)(C)C12C=Cc1cc(O)ccc1O2 (stereo unspecified),-19.6%,?,-40.0%,?,?,20.6µM*
COc1ccc(-c2nc(N)n(C(=O)c3ccc(C)cc3)n2)cc1,13.2%,-6.4%,-6.6%,i,5.3%,10.3µM*
O=C(O)CCSc1nc2ccccc2s1,10µM*,0.5%,9.6%,i,10.0%,13µM*
O=C(C[C@@H]1C/C=C\CC[C@H](Cc2ccc(F)cc2)C(=O)OC[C@@H]2CCCN2C1=O)N[C@H](CO)Cc1ccccc1,?,-15.9%,-30.5%,?,16.7%,?
OCCC1CN(Cc2nc(-c3ccc(F)cc3)cs2)CCN1CCc1ccccc1 (stereo unspecified),?,-13.6%,-41.4%,i,-29.6%,?
O=C(CN1C(=O)NC2(CCCCC2)C1=O)Nc1ccc(Cl)c(S(=O)(=O)N2CCOCC2)c1,-22.7%,-7.8%,-25.6%,i,-17.1%,23.1µM*
COC(=O)c1ccc(Cl)cc1N(Cc1c(F)cccc1Cl)S(C)(=O)=O,-24.0%,?,1.0%,i,31.5%,18.4µM*
O=C(c1cc(COc2cccc3cnccc23)on1)N1CCC(c2ccccc2Cl)C1 (stereo unspecified),/,-2.5%,-34.7%,?,20µM*,?
